# Shown is part of a subset that was picked to be rich in hits.
# nsP2pro primary – blocks chikungunya virus nsP2 protease peptide cleavage. Q8JUX6. FRET peptide cleavage, nsP2pro, fluorescence 1 h. Potency, µM (series often up to 24.9 µM), actives largely listed as inhibitors. actives 1.1% (n = 31,000). AID 1964107; further: nearly all actives have a fitted effect of over 60% in size
#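 Purified recombinant nsP2pro (150 nM final) in 10 mM Tris-HCl pH 8.0 with 0.01% Tween 20 was preincubated 15 min at room temperature with compound (7 concentrations, up to 25 uM). FRET peptide 2 substrate (2.5 uM final) was then added; fluorescence was read after 1 h.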
# CHIKV nsP2 cell – secondary cell-based test for CHIKV nsP2 protease inhibitors | shares compounds with nsP2pro primary | cell-based CHIKV nsP2 protease reporter assay | Potency, µM (titrated, usually from 51.1 µM), usual class: inhibitors | actives 10% (n = 450); further: nearly all actives have a fitted effect of over 70% in size
# NSP2 full ctr – inhibits full-length CHIKV NSP2 enzyme. shares compounds with nsP2pro primary. Full-length CHIKV NSP2 protease enzymatic counterscreen. Potency, µM (highest dose often 50.7 µM), usual class: inhibitors. actives 39% (n = 410). AID 1964101; further: nearly all actives have a fitted effect of over 65% in size
# Furin counterscr – selectivity counter-screen for CHIKV nsP2 protease inhibitors: human furin. shares compounds with nsP2pro primary. Recombinant human furin enzymatic counterscreen, fluorogenic substrate. Potency, µM (series often up to 50.6 µM), most hits filed as inhibitors. AID 1964102. actives 6% (n = 410)
# NS23 peptide cs – blocks CHIKV nsP2 protease cleavage of endogenous NS2/3 peptide | Potency, µM (titrated, usually from 51 µM), actives largely listed as inhibitors | AID 1964103 | Purified CHIKV nsP2 protease, endogenous NS2/3 peptide cleavage | actives 34% (n = 410) | shares compounds with nsP2pro primary; further: nearly all actives have a fitted effect of over 55% in size
# Papain cs – selectivity counter-screen for CHIKV nsP2 protease inhibitors: papain | shares compounds with nsP2pro primary | purified papain protease activity, enzymatic inhibition | Potency, µM (series often up to 51 µM), hits mostly inhibitors | actives 5% (n = 410) | AID 1964104
# nsP2pro confirm – CHIKV nsP2 protease inhibition, confirmatory qHTS; shares compounds with nsP2pro primary; CHIKV nsP2 protease enzymatic activity, qHTS; Potency, µM (highest dose often 25.5 µM), most hits filed as inhibitors; actives 43% (n = 410); AID 1964105; further: nearly all actives have a fitted effect of over 75% in size
# HCV NS3 counter – inhibits HCV NS3/4A protease in an nsP2pro selectivity counterscreen; shares compounds with nsP2pro primary; HCV NS3/4A protease biochemical counterscreen; Potency, µM (doses to about 50.9 µM), actives largely listed as inhibitors; actives 20% (n = 410); AID 1964106; further: nearly all actives have a fitted effect of over 55% in size
# A number is an active result; - = inactive; ? = inconclusive; ! = a repeat was not active; [ ] = dose if it differs, or a comment. The call rests on the fitted dose curve.
SMILES,nsP2pro primary,others
CCCNC(=O)N[C@@H]1CCC[C@@H](C(=O)N(CC)CC)CC(=O)N(C)C1,5.6µM,CHIKV nsP2 cell=-;NSP2 full ctr=24µM;Furin counterscr=?;NS23 peptide cs=17µM;Papain cs=-;nsP2pro confirm=8.2µM;HCV NS3 counter=?
CN(C)S(=O)(=O)N1CCc2nn(C)c(=O)n2CC1,-,
Nc1ccc2c(c1)C(=O)NS2(=O)=O,-,
CN1Cc2c(Cl)cc(Cl)cc2[C@H](c2cccc(S(=O)(=O)NCCOCCOCCNC(=O)NCCCCNC(=O)NCCOCCOCCNS(=O)(=O)c3cccc([C@@H]4CN(C)Cc5c(Cl)cc(Cl)cc54)c3)c2)C1,-,
COc1cc(N)cn[n+]1-c1ccccc1,-,
CSc1ccccc1C(=O)N1CCN(C(C)=O)CC(O)C1 (stereo unspecified),-,
C/C(=N\N=C(N)N)c1cc(NC(=O)CCCCCCCCC(=O)Nc2cc(/C(C)=N/N=C(N)N)cc(/C(C)=N/N=C(N)N)c2)cc(/C(C)=N/N=C(N)N)c1,5.6µM,CHIKV nsP2 cell=-;NSP2 full ctr=13µM;Furin counterscr=12µM;NS23 peptide cs=13µM;Papain cs=-;nsP2pro confirm=6.3µM;HCV NS3 counter=12µM
COc1cc(CO)ccc1O[C@@H]1O[C@H](CO)[C@@H](O)[C@H](O)[C@H]1O,-,
C=C1C/C(=C\C=C2/CCC[C@]3(C)[C@@H]([C@H](C)/C=C/C(C)C(C)C)CC[C@@H]23)[C@@H](O)C[C@@H]1O (stereo partly specified),-,
CC1=C(C(=O)O)/C(=C\CO[C@@H]2O[C@H](CO)[C@@H](O)[C@H](O)[C@H]2O)C(OC(=O)/C=C\c2ccc(O)cc2)C1 (stereo partly specified),0.0242µM,
Cc1[nH]cnc1CN1CCc2nc(C(=O)NCCOc3ccccc3)oc2CC1,-,
CCOc1cc(/C=C(\C#N)C(=O)Nc2ccc(OC)cc2)ccc1OCc1cc(=O)n2nc(CC)sc2n1,-,
O=C(CNC(=O)c1ccc(-c2cccc(C(F)(F)F)c2)cc1)NCC(F)(F)F,-,
CCN(CC)CCNc1ccc(CO)c2sc3ccccc3c(=O)c12,?,CHIKV nsP2 cell=?;NSP2 full ctr=-;Furin counterscr=-;NS23 peptide cs=?;Papain cs=-;nsP2pro confirm=-;HCV NS3 counter=-
Cc1nc(CCN(C)c2ncnc3ccc(-c4ccc5c(c4)OCO5)cc23)cs1,-,
Cc1ccc(-c2ccc3c(c2)C=C(C(=O)Nc2ccc(C[N+](C)(C)C4CCOCC4)cc2)CCC3)cc1,-,
CC(C)c1ccc(-n2ncc3c(=O)n(CC(=O)Nc4cc(F)ccc4Cl)cnc32)cc1,-,
C=C(CO)C(=O)O[C@H]1C[C@@]23O[C@@H]2CC/C(=C/[C@H]2OC(=O)C(=C)[C@H]12)CO[C@H]3O,?,CHIKV nsP2 cell=-;NSP2 full ctr=?;Furin counterscr=-;NS23 peptide cs=?;Papain cs=-;nsP2pro confirm=-;HCV NS3 counter=?
COc1cc(CN(CCN)C(=O)c2cccs2)ccc1OCc1ccccc1,-,
CCOc1cc(C)c(CN2CCCC(O)(CN(C)C)C2)cc1C(C)C (stereo unspecified),-,
CC(=O)Oc1ccccc1C(=O)O,-,
CCOc1ccc(NC(=O)c2nc(S(=O)(=O)Cc3ccccc3)ncc2Cl)cc1,-,
COc1ccc(CNC(=O)c2nc(S(=O)(=O)Cc3ccccc3)ncc2Cl)cc1,6.3µM!,CHIKV nsP2 cell=3.7µM!;NSP2 full ctr=16µM;Furin counterscr=-;NS23 peptide cs=8.2µM;Papain cs=-;nsP2pro confirm=5.7µM;HCV NS3 counter=?
O=C(O)c1cccc(O)c1O,-,
Cc1ccc(S(=O)(=O)Nc2ccc(C)cc2C(=O)Nc2nc(-c3ccccc3)cs2)cc1,-,
Cc1noc([C@@H]2CN(C(=O)c3cc(C4CC4)[nH]n3)C[C@H]2C(N)=O)n1,-,
COc1cc(O)c(C(CC(=O)N2CCCCC2)c2ccc(C)cc2)c(OC)c1 (stereo unspecified),-,
